Screening results (PubChem BioAssay)
This is a sample that favours compounds with a hit; in the whole collection about 3% have one here.
UbGFP stabilizer: inhibits proteasome, raising ubiquitin-GFP reporter fluorescence; Ubiquitin-GFP reporter cells, proteasome inhibition, GFP fluorescence; response scale: untreated = 0%, 10 µM MG-132 = 100%; Potency, µM (doses to about 45.9 µM), hits mostly activators; 67,000 tested, under 10 active; AID 526; active = well fitted activation curve with a large enough effect, not every such curve was filed as active; inconclusive = small, poorly fitted or top-dose-only effect, or another doubt; inactive = no such curve, though single readings can be large or run the other way
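Proteasome blockade was scored as a rise in GFP-expressing U2OS cells carrying a ubiquitin(G76V)-GFP construct, imaged after 4 hr compound treatment at 37 °C across a 46 uM–2.9 nM series.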
TSHR agonist: agonists of human thyroid stimulating hormone receptor; Potency, µM (highest dose often 57.1 µM), most hits filed as activators; 73,000 compounds, 0.48% hits; HEK293-CNG-TSHR cells (CNG channel as cAMP sensor), membrane potential dye, cAMP; P16473; active = well fitted activation curve with a large enough effect in the main read-out, with a control signal flat, not every such curve was filed as active; inconclusive = small, poorly fitted or top-dose-only effect, or a change in a side signal; inactive = no such curve, though single readings can be large or run the other way; reference of the percent scale not stated here;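 note: the control signal comes from parental cells without the receptor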
Target sequence (P16473 whole entry, looked up): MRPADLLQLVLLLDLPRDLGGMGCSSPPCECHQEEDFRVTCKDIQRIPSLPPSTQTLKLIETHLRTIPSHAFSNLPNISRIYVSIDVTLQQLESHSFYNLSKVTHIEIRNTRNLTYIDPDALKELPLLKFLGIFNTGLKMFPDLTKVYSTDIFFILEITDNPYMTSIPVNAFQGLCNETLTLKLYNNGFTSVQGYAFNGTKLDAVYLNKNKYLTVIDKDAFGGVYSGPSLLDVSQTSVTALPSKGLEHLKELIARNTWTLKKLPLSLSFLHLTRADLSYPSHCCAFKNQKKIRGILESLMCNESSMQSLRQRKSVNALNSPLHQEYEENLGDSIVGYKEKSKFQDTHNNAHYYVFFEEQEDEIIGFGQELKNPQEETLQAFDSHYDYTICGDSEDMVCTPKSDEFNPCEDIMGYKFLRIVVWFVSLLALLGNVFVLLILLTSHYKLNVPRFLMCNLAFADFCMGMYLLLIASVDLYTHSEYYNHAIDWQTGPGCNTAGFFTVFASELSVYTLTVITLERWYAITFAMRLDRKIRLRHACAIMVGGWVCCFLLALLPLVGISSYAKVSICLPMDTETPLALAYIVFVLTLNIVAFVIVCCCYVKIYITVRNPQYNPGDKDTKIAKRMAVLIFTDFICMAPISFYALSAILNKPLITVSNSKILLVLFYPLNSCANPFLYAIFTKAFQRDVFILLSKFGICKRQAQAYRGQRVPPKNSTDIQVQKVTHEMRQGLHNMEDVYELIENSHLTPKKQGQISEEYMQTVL
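HEK 293 cells stably expressing TSHR and a cAMP-gated CNG channel; parental CNG-only cells as counterscreen. Cells preloaded 60 min with membrane potential dye plus 100 uM RO 20-1724, then compound 30 min; fluorescence read at 590 nm.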
HEK293 cAMP ctrl: counter-screen for TSHR agonists: cAMP increase in parental HEK293; parental HEK293 CNG cAMP sensor, membrane potential fluorescence; Potency, µM (highest dose often 57.1 µM), usual class: activators; 73,000 compounds, 2.5% hits; AID 938; note: nearly all actives have a fitted effect of over 55% in size
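Counterscreen for endogenous-receptor signalling: CNG-channel HEK 293 cells report cAMP rise by membrane depolarization. After 60 min dye equilibration with 100 uM RO 20-1724, compounds incubated 30 min before bottom-read fluorescence at 590 nm.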
Epigenetic mod: epigenetic modulators derepressing GFP locus in mouse cells. Potency, µM (top dose mostly 46.1 µM). AID 597. 68,000 compounds, 0.09% hits. mouse C127i GFP locus derepression, cytometry, 30 h
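Locus derepression in mouse mammary C127i cells whose integrated CMV-GFP reporter is normally silent; GFP expression after 30 h compound treatment was quantified by counting fluorescent cells.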
HBB splicing: modulators of hemoglobin beta chain splicing. 65,000 compounds, 0.06% hits. HBB splicing reporter cell assay, activation; EGFP reporter with mutant IVS2-654 intron; response scale: normalised to 500 nM splice-correcting PNA. Potency, µM (top dose mostly 46.1 µM), actives largely listed as activators. AID 925
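Compounds were applied for 2 days to HeLa EGFP-654 cells, 500/well in Optimem with 2% FCS. The reporter's EGFP is disrupted by mis-splicing of beta-globin intron IVS2-654. Readout: summed well GFP fluorescence from 488 nm laser scanning; reference was 500 nM antisense […] 654 PNA.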
Hits are given with their value; [ ] = another dose, or the depositor's remark. Unless noted, calls come from the whole dose curve; as a rule, active = well fitted curve in the direction sought with a large enough effect; inconclusive = small, poorly fitted or top-dose-only effect, or another doubt; inactive = no such curve, though single readings can be large; an effect the other way counts as inactive or inconclusive.

How did Cc1cc(-c2ccc(N=Nc3ccc4c(S(=O)(=O)O)cc(S(=O)(=O)O)c(N)c4c3O)c(C)c2)ccc1N=Nc1ccc2c(S(=O)(=O)O)cc(S(=O)(=O)O)c(N)c2c1O do in these assays?
UbGFP stabilizer: inactive; TSHR agonist: inactive; HEK293 cAMP ctrl: inactive; Epigenetic mod: inactive

Results for COc1c2c(nc3ccccc13)O[C@@H]([C@@](C)(O)CO)C2 ?
UbGFP stabilizer: inactive; HEK293 cAMP ctrl: inactive; Epigenetic mod: inactive; HBB splicing: inactive

What do the screens show for `CCOc1ccccc1CN(Cc1ccco1)S(=O)(=O)c1ccc(-n2cnnn2)c(OC)c1`?
UbGFP stabilizer: inactive; TSHR agonist: inconclusive; HEK293 cAMP ctrl: 10µM; Epigenetic mod: inactive

Results for COc1ncc2nc(-c3ccc(Cl)cc3)c(=O)n(C[C@H]3CCCO3)c2n1 ?
UbGFP stabilizer: inactive; TSHR agonist: inconclusive; HEK293 cAMP ctrl: inconclusive; Epigenetic mod: inactive[9.22 µM]; HBB splicing: inactive

How did CCOc1cc(C(=O)OCc2ccc(C(=O)OC)o2)cc(Br)c1OC do in these assays?
UbGFP stabilizer: inactive; TSHR agonist: inconclusive; HEK293 cAMP ctrl: 31.6µM; Epigenetic mod: inactive; HBB splicing: inactive

Results for O=C(NC1CCCCC1)C(c1ccccc1F)N(Cc1ccco1)C(=O)Cn1nnc2ccccc21 (stereo not given) ?
UbGFP stabilizer: inactive; TSHR agonist: inconclusive; HEK293 cAMP ctrl: 20µM; Epigenetic mod: inactive; HBB splicing: inactive

How did CCCCC[C@H](O)C=C[C@H]1[C@H](O)CC(=O)[C@H]1CCCCCCC(=O)O do in these assays?
UbGFP stabilizer: inactive; TSHR agonist: inconclusive; HEK293 cAMP ctrl: 0.01µM; Epigenetic mod: inactive

How did COc1cccc(C(c2nnnn2CCc2ccccc2)N2CCN(c3ccccc3)CC2)c1OC (stereo not given) do in these assays?
UbGFP stabilizer: inactive; TSHR agonist: inconclusive; HEK293 cAMP ctrl: 7.9µM; Epigenetic mod: inactive

How did COC(=O)C1=C(C)N(Cc2ccccc2)C2=C(C(C)=O)C(c3ccccc3)[C@@](O)(C(=O)OC)C(=O)N2C1c1ccccc1 (stereo not given in full) do in these assays?
TSHR agonist: inactive[11.4 µM]; HEK293 cAMP ctrl: inactive[11.4 µM]; HBB splicing: inactive[9.22 µM]

How did CN(CCc1ccccn1)c1ccc2c(c1)C(=O)c1ccccc1-2 do in these assays?
UbGFP stabilizer: inactive[9.17 µM]; TSHR agonist: inconclusive; HEK293 cAMP ctrl: inactive[11.4 µM]; Epigenetic mod: inactive[9.22 µM]; HBB splicing: inactive[9.22 µM]

How did Cc1ccc2oc(=O)n(Cc3ccccc3OC(C)C)c2c1 do in these assays?
UbGFP stabilizer: inactive; TSHR agonist: inconclusive; HEK293 cAMP ctrl: 25.1µM; Epigenetic mod: inactive

Results for COc1ccc2[nH]cc(CCNc3ncncc3-c3ccccc3C)c2c1 ?
UbGFP stabilizer: inactive; TSHR agonist: inconclusive; HEK293 cAMP ctrl: inconclusive; Epigenetic mod: inactive[9.22 µM]; HBB splicing: inactive

Results for CC(C)(C)NC(=O)NC(=O)COc1ccccn1 ?
UbGFP stabilizer: inactive; TSHR agonist: inconclusive; HEK293 cAMP ctrl: 10µM; Epigenetic mod: inactive; HBB splicing: inactive

How did O=C(NCc1ccco1)C(c1ccccc1)N(CC1CCCO1)C(=O)Cn1nnc2ccccc21 (stereo not given) do in these assays?
UbGFP stabilizer: inactive; TSHR agonist: inactive; HEK293 cAMP ctrl: inactive; Epigenetic mod: inactive; HBB splicing: inactive

How did O=C1Nc2ccc(S(=O)(=O)N3CCCCCC3)c3cccc1c23 do in these assays?
UbGFP stabilizer: inactive; TSHR agonist: inconclusive; HEK293 cAMP ctrl: 32µM; HBB splicing: inactive

Results for O=S(=O)(NCCNC/C=C\c1ccc(Br)cc1)c1cccc2cnccc12 ?
UbGFP stabilizer: inactive; TSHR agonist: inactive; HEK293 cAMP ctrl: inactive; Epigenetic mod: inactive; HBB splicing: inactive

Results for Cc1nc2cnc(N3CCOCC3)nc2n(CCc2ccccc2)c1=O ?
UbGFP stabilizer: inactive; TSHR agonist: inconclusive; HEK293 cAMP ctrl: 3.16µM; Epigenetic mod: inactive[9.22 µM]; HBB splicing: inactive

Results for Clc1ccccc1-c1nn2c(Cn3cnc4ccccc43)nnc2s1 ?
UbGFP stabilizer: inactive; TSHR agonist: 3.2µM; HEK293 cAMP ctrl: inactive; Epigenetic mod: inactive; HBB splicing: inactive

How did COCCNC(=O)c1ccc(Cc2nc3ccccc3[nH]2)cc1 do in these assays?
TSHR agonist: inactive; HEK293 cAMP ctrl: inactive

What do the screens show for `COc1cccc(OC)c1OCCNC[C@@H]1COc2ccccc2O1`?
UbGFP stabilizer: inactive; TSHR agonist: inconclusive; HEK293 cAMP ctrl: 32µM; Epigenetic mod: inactive; HBB splicing: inactive
